Screens (PubChem)
IDE act: boosts human insulin-degrading enzyme activity in HEK cells | P14735 | FAbeta-B cleavage, fluorescence polarization; 0% vehicle, 100% cell-free pure enzyme wells | activation, % at 5.96 µM | 0.073% of 340,000 active;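 active means activation above the mean of all tested compounds plus 3 SD, set per screening campaign, cut at about 17% in these data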
TPT1 inhibitor: blocks Candida albicans tRNA 2'-phosphotransferase. recombinant caTPT1, FP RNA substrate dephosphorylation. inhibition, % at 5 µM. 0.81% of 300,000 active. AID 1962;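 active means inhibition above the mean of all tested compounds plus 3 SD, set per screening campaign, cut at about 24% in these data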
Calb FLC: affects C. albicans growth with fluconazole; growth inhibition, % (concentration not given with the values); 0.57% of 300,000 active; C. albicans CaCi-2 (fluconazole-resistant clinical isolate) + fluconazole, Alamar Blue growth, 48 h;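 active means growth inhibition above about 58% in most replicates, limit read from the data, passing the limit was not always enough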;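 further: all wells also contain fluconazole at 8 µg/ml as a sub-toxic cotreatment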
IDE cell inh: inhibits human insulin-degrading enzyme in HEK cells | FAbetaB cleavage, fluorescence polarization | 0.41% of 320,000 active | inhibition, % at 5.59 µM;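 active means percent inhibition above the average of all tested compounds plus 3 SD, set per screening campaign, cut at about 16% in these data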;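 further: IDE supplied by intact live HEK cells; FP after avidin binding of uncleaved biotin substrate so inhibition keeps polarization high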
Rin1-Abl PPI inh: blocks binding of human Rin1 to Abl | TR-FRET Rin1/Abl binding, biochemical | inhibition, % at 7.35 µM | 0.4% of 360,000 active | AID 588664; in the data active means inhibition above about 5%, passing the limit was not always enough
Rpn11 block: Rpn11 (human) deubiquitinase inhibition | O00487 | human 26S proteasome, Ub4-pepOG fluorescence polarization; 20S core pre-blocked with epoxomicin | inhibition, % at 20 µM | 0.59% of 360,000 active | AID 588493;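 active means inhibition at 20 µM, scaled to each plate's controls, above about 33%, limit read from the data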
Rin1-Abl confirm: Rin1-Abl interaction inhibition confirmation; shares compounds with Rin1-Abl PPI inh; AID 602124; inhibition, % at 7.35 µM; 49% of 1,300 active; TR-FRET Rin1-Abl binding, purified proteins
GFP quencher: GFP fluorescence interference artifact; inhibition, % at 6.75 µM; 8.5% of 1,300 active; shares compounds with Rin1-Abl PPI inh; inhibitors/quenchers counterscreen;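 further: ABL1-eGFP fusion protein alone without its partner RIN1-SBP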
A number is an active result; ! = not active in a repeat. Compounds with a hit are over-represented: about 2.3% of the library has one in this group of screens. Unless noted, no stated cut-off is given here; in the data, active means inhibition above about 6.5%; inactive means the rest.

Screening CCn1cc(C(=O)NCCCOC(C)C)c(=O)c2cc(S(=O)(=O)N3CCC(C)CC3)ccc21 returned IDE act inactive, TPT1 inhibitor inactive, Calb FLC inactive, IDE cell inh inactive, Rin1-Abl PPI inh 13, Rpn11 block inactive, Rin1-Abl confirm inactive and GFP quencher inactive.
For COc1ccc(C2C=C(c3ccc(C)cc3)Nc3ncnn32)cc1 (stereo not drawn) the results were IDE act inactive, Calb FLC inactive, Rin1-Abl PPI inh inactive and Rpn11 block inactive.
Screening Cc1nc(C)c(C(=O)N/N=C/c2c[nH]c3ccccc23)s1 returned IDE act inactive, TPT1 inhibitor inactive, Calb FLC inactive, IDE cell inh inactive, Rin1-Abl PPI inh inactive and Rpn11 block inactive.
`O=C1CN(C(=O)COc2ccccc2)CCN1` gave IDE act inactive, TPT1 inhibitor inactive, Calb FLC inactive, IDE cell inh inactive, Rin1-Abl PPI inh 8.5, Rpn11 block inactive, Rin1-Abl confirm inactive and GFP quencher inactive.
C[C@H]1CN=C(Nc2ccccc2)N1CCC1CCCC1 was read as IDE act inactive, TPT1 inhibitor inactive, Calb FLC inactive, IDE cell inh inactive, Rin1-Abl PPI inh inactive and Rpn11 block inactive.
For O=C(O)c1ccc2ccc3ccccc3c2c1 the results were TPT1 inhibitor inactive, Calb FLC inactive, IDE cell inh inactive, Rin1-Abl PPI inh inactive and Rpn11 block inactive.
Screening CCOc1ccc(NC(=O)c2cc(C3CC3)nc3c2cnn3C(C)C)cc1OC returned IDE act inactive, IDE cell inh inactive, Rin1-Abl PPI inh inactive and Rpn11 block inactive.
O=C(COC(=O)CNC(=O)c1ccco1)NCCN1C(=O)CSC1=O was read as IDE act inactive, TPT1 inhibitor inactive, Calb FLC inactive, IDE cell inh inactive, Rin1-Abl PPI inh 5.0, Rpn11 block inactive, Rin1-Abl confirm inactive and GFP quencher inactive.
For CC(NC(=O)c1cccc(F)c1)C1CC2CCC1C2 (stereo not drawn) the results were IDE act inactive, TPT1 inhibitor inactive, Calb FLC inactive, IDE cell inh inactive, Rin1-Abl PPI inh inactive and Rpn11 block inactive.
For Cc1ccc(NC(=O)CSc2nnc(-c3cccnc3)n2-c2ccc(C)cc2)cc1 the results were IDE act inactive, TPT1 inhibitor inactive, Calb FLC inactive, IDE cell inh inactive, Rin1-Abl PPI inh 11, Rpn11 block inactive, Rin1-Abl confirm 11 and GFP quencher inactive.
For COC(=O)/C=c1/s/c(=C(/C#N)C(=O)N2CCCCC2)n(-c2ccccc2)c1=O the results were IDE act inactive, TPT1 inhibitor inactive, Calb FLC inactive, IDE cell inh inactive, Rin1-Abl PPI inh inactive and Rpn11 block inactive.
Screening C[C@@H]1O[C@@H](Oc2c(-c3ccc(O)c(O)c3)oc3cc(O)cc(O)c3c2=O)[C@H](O)[C@H](O)[C@H]1O returned IDE act inactive, IDE cell inh inactive, Rin1-Abl PPI inh 18!, Rpn11 block inactive, Rin1-Abl confirm 12 and GFP quencher inactive.
Screening CN(C)Cc1cc(O)c(CN(C)C)cc1O returned IDE act inactive, TPT1 inhibitor inactive, Calb FLC inactive, IDE cell inh inactive, Rin1-Abl PPI inh 13, Rpn11 block inactive, Rin1-Abl confirm inactive and GFP quencher inactive.
Screening CC(=O)c1ccc(NC(=O)Nc2ccc(S(=O)(=O)N3CCCC3)cc2)cc1 returned IDE act inactive, Calb FLC inactive, Rin1-Abl PPI inh 15, Rpn11 block inactive, Rin1-Abl confirm 11 and GFP quencher inactive.
Screening CC(C)Cn1cnc2c(c1=N)C(c1ccccc1)C1=C(CC(C)(C)CC1=O)O2 (stereo not drawn) returned IDE act inactive, TPT1 inhibitor inactive, Calb FLC inactive, IDE cell inh inactive, Rin1-Abl PPI inh 7.0, Rpn11 block inactive, Rin1-Abl confirm inactive and GFP quencher inactive.
Screening Cc1nc2cc3c(=O)n(C)cnc3cc2n1Cc1ccccc1 returned Rin1-Abl PPI inh inactive and Rpn11 block inactive.
